Test results as given in PubChem BioAssay AID1159580 (chemical genetic matrix, 2015).
The whole screen tested about 5,500 compounds, of which about 2,000 (36%) were called active. Another 18% or so got no clear call; they are omitted. The list shows a part of the results. A number with no mark means an inactive call. Cut-off read from the data, not from the text of the source: active = normalized growth mostly below about 0.91 (no sharp cut-off); inconclusive = no clear call, values can overlap the other calls; inactive = mostly above about 0.92.

Assay: chemical genetic growth profiling, strain panel (AID 1159580);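 note: tested at 20 µM; growth read once vehicle control cultures reached saturation at 30 °C; 1 = growth at the plate median or of vehicle wells; lower values mean less growth of the strain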
Conditions: growth OD
[1] = S. cerevisiae deletion strains, locus YAL040C, strain CLN3, active compounds read low
[2] = S. cerevisiae deletion strains, locus YCL061C, strain MRC1 (second series), active compounds read low
[3] = S. cerevisiae deletion strains, locus YDR150W, strain NUM1, active compounds read low
[4] = S. cerevisiae deletion strains, locus YDR363W, strain ESC2, active compounds read low
[5] = S. cerevisiae deletion strains, locus YER002W, strain NOP16, active compounds read low
[6] = S. cerevisiae deletion strains, locus YGR078C, strain PAC10, active compounds read low
[7] = S. cerevisiae deletion strains, locus YMR263W, strain SAP30, active compounds read low
[8] = S. cerevisiae deletion strains, locus YNL153C, strain GIM3, active compounds read low
[9] = S. cerevisiae deletion strains, locus YNL175C, strain NOP13, active compounds read low
[10] = S. cerevisiae deletion strains, locus YNL197C, strain WHI3, active compounds read low
[11] = S. cerevisiae deletion strains, locus YNL224C, strain SQS1, active compounds read low
[12] = S. cerevisiae deletion strains, locus YOR083W, strain WHI5 (second series), active compounds read low
[13] = S. cerevisiae deletion strains, locus YPL055C, strain LGE1, active compounds read low
[14] = S. cerevisiae deletion strains, locus YMR307W, strain GAS1, active compounds read low
[15] = S. cerevisiae deletion strains, locus YNL322C, strain KRE1, active compounds read low
[16] = S. cerevisiae deletion strains, locus YPL241C, strain CIN2, active compounds read low
[17] = S. cerevisiae deletion strains, locus YJR075W, strain HOC1, active compounds read low
[18] = S. cerevisiae deletion strains, locus YAL013W, strain DEP1, active compounds read low

CCCCCCCCCC(=O)NC(CN1CCOCC1)[C@H](O)c1ccccc1 (stereo partly drawn)
normalized growth [1]: 0.989 | normalized growth [2]: 0.987 | normalized growth [3]: 0.977 | normalized growth [4]: 0.942 | normalized growth [5]: 0.963 | normalized growth [6]: 0.97 | normalized growth [7]: 1 | normalized growth [8]: 0.941 | normalized growth [9]: 0.962 | normalized growth [10]: 0.944 | normalized growth [11]: 0.978 | normalized growth [12]: 0.971 | normalized growth [13]: 0.957

CCCCCCCCCC[Si](C)(C)CCC(=O)NC(Cc1ccc(C)cc1)c1ccccc1 (stereo not drawn)
normalized growth [1]: 1.03 | normalized growth [4]: 0.974 | normalized growth [5]: 1.11 [resistant] (active) | normalized growth [7]: 0.998 | normalized growth [14]: 1.01 | normalized growth [9]: 1.05 | normalized growth [11]: 1.17 [resistant] (active) | normalized growth [13]: 1

CC[C@H](NC(=O)c1c(C)c(-c2ccccc2)nc2ccccc12)c1ccccc1
normalized growth [1]: 1.03 | normalized growth [3]: 0.987 | normalized growth [4]: 1.04 | normalized growth [5]: 1.02 | normalized growth [14]: 1.06 | normalized growth [8]: 0.979 | normalized growth [9]: 1.03 | normalized growth [10]: 1.04 | normalized growth [11]: 1 | normalized growth [15]: 0.995 | normalized growth [12]: 1.07 | normalized growth [16]: 0.987

N#CC(C#N)=C(N)/C(C#N)=C/c1ccc(O)cc1
normalized growth [1]: 0.962 | normalized growth [2]: 0.998 | normalized growth [4]: 0.999 | normalized growth [5]: 1 | normalized growth [6]: 1 | normalized growth (S. cerevisiae deletion strains, locus YGR229C, strain SMI1, active compounds read low): 1.04 | normalized growth [17]: 0.957 | normalized growth [7]: 1 | normalized growth [14]: 1 | normalized growth [9]: 0.999 | normalized growth [10]: 0.989 | normalized growth [11]: 1 | normalized growth [15]: 0.99 | normalized growth [12]: 1.01 | normalized growth [13]: 1

N#C/C(=C\c1ccc(O)c(O)c1)C(=O)NCc1ccccc1
normalized growth [18]: 0.997 | normalized growth [1]: 0.984 | normalized growth [2]: 1 | normalized growth [3]: 1 | normalized growth [4]: 1 | normalized growth [5]: 1.01 | normalized growth [6]: 1.01 | normalized growth [17]: 0.992 | normalized growth [7]: 1.01 | normalized growth [14]: 1 | normalized growth [8]: 1.02 | normalized growth [9]: 1.01 | normalized growth [10]: 1.02 | normalized growth [11]: 0.999 | normalized growth [12]: 1.03 | normalized growth [16]: 1

CCOC(=O)/C(C#N)=C/c1ccc(Br)cc1
normalized growth [18]: 0.971 | normalized growth (S. cerevisiae deletion strains, locus YBR229C, strain ROT2, active compounds read low): 0.805 (active) | normalized growth (S. cerevisiae deletion strains, locus YDL101C, strain DUN1, active compounds read low): 0.875 (active) | normalized growth (S. cerevisiae deletion strains, locus YDL134C, strain PPH21, active compounds read low): 0.972 | normalized growth [3]: 0.893 | normalized growth (S. cerevisiae deletion strains, locus YEL061C, strain CIN8, active compounds read low): 0.754 (active) | normalized growth [6]: 0.903 (active) | normalized growth (S. cerevisiae deletion strains, locus YHR030C, strain SLT2, active compounds read low): 0.258 (active) | normalized growth (S. cerevisiae deletion strains, locus YHR087W, strain rtc3, active compounds read low): 0.821 (active) | normalized growth (S. cerevisiae deletion strains, locus YJL187C, strain SWE1, active compounds read low): 0.846 (active) | normalized growth (S. cerevisiae deletion strains, locus YJR043C, strain POL32, active compounds read low): 0.851 (active) | normalized growth [17]: 0.828 (active) | normalized growth (S. cerevisiae deletion strains, locus YKL190W, strain CNB1, active compounds read low): 0.804 (active) | normalized growth (S. cerevisiae deletion strains, locus YLR039C, strain RIC1, active compounds read low): 0.646 (active) | normalized growth (S. cerevisiae deletion strains, locus YLR058C, strain SHM2 (second series), active compounds read low): 0.977 | normalized growth (S. cerevisiae deletion strains, locus YLR085C, strain ARP6, active compounds read low): 0.375 (active) | normalized growth (S. cerevisiae deletion strains, locus YLR262C, strain YPT6, active compounds read low): 0.72 (active) | normalized growth (S. cerevisiae deletion strains, locus YML094W, strain GIM5, active compounds read low): 0.828 (active) | normalized growth (S. cerevisiae deletion strains, locus YMR219W, strain ESC1, active compounds read low): 0.926 (active) | normalized growth [7]: 0.913 | normalized growth [8]: 0.836 (active) | normalized growth (S. cerevisiae deletion strains, locus YNL298W, strain CLA4 (second series), active compounds read low): 0.717 (active) | normalized growth [15]: 0.967 | normalized growth (S. cerevisiae deletion strains, locus YNR030W, strain Alg12, active compounds read low): 0.765 (active) | normalized growth (S. cerevisiae deletion strains, locus YOL006C, strain TOP1, active compounds read low): 0.593 (active) | normalized growth [13]: 0.865 | normalized growth [16]: 0.717 (active) | normalized growth (S. cerevisiae deletion strains, locus YPR135W, strain CTF4, active compounds read low): 0.585 (active) | normalized growth (S. cerevisiae strains, strain wild type, active compounds read low): 0.954
